According to the supplement of paper PMC9694430:

Assays:
Assay in all cases: thermal shift delta Tm vs DMSO control; higher = stronger stabilization (binding)
Details in all cases: 12.5 µM; protein concentration 2 µM
[1] = test system: LOC_OS01G01410-cb001
How it was run: (§1)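 The melting temperature shift given here is a triplicate mean, measured against protein that received only DMSO. Melting temperatures came from Boltzmann fits of differential scanning fluorimetry data on E. coli-expressed, purified rice kinase domain constructs. Each 19.5 μl well contained 2 μM kinase, 100 mM potassium phosphate pH 7.5, 150 mM NaCl, 10% glycerol, 5 × SYPRO Orange and compound in DMSO. Plates were scanned from 25°C to 95°C at 0.05°C/s.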

[2] = test system: LOC_OS01G02750-cb003
How it was run: as §1

[3] = test system: LOC_OS01G10900-cb004
How it was run: as §1

[4] = test system: LOC_OS01G13800-cb001
How it was run: as §1

[5] = test system: LOC_OS01G14860-cb001
How it was run: as §1

[6] = test system: LOC_OS01G21960-cb002
How it was run: as §1

[7] = test system: LOC_OS01G39600-cb002
How it was run: as §1

[8] = test system: LOC_OS01G48390-cb002
How it was run: as §1

[9] = test system: LOC_OS01G51400-cb002
How it was run: as §1

[10] = test system: T1, LOC_OS01G52050-cb004
T1 sequence (whole entry): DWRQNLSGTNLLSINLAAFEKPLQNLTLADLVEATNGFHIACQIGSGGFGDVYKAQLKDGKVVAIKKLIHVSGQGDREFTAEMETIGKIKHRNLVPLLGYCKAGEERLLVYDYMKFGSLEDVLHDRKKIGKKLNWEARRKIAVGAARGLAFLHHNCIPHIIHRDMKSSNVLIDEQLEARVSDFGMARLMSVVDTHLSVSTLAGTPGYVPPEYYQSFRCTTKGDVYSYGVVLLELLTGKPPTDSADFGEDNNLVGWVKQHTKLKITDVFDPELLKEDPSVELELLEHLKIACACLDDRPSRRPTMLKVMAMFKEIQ
How it was run: as §1

Compound	thermal shift delta Tm [1] [°C]	thermal shift delta Tm [2] [°C]	thermal shift delta Tm [3] [°C]	thermal shift delta Tm [4] [°C]	thermal shift delta Tm [5] [°C]	thermal shift delta Tm [6] [°C]	thermal shift delta Tm [7] [°C]	thermal shift delta Tm [8] [°C]	thermal shift delta Tm [9] [°C]	thermal shift delta Tm [10] [°C]
COc1cccc2cc(-c3nc([C@H]4CC[C@H](C(=O)O)CC4)n4ncnc(N)c34)[nH]c12	0.94	0.05	0.36	-0.29	0.44	0.7	0.94	0.31	0.16	0.07
CN(C)Cc1cccc(N=C(c2ccccc2)c2c(O)[nH]c3cc(C(=O)N(C)C)ccc23)c1	-0.17	0.75	0.14	0.49	0.13	0.52	1.05	1.46	0.16	0.77
C=CC(=O)N1CCC[C@@H](n2nc(-c3ccc(Oc4ccccc4)cc3)c3c(N)ncnc32)C1	0.18	0.65	0.59	0.2	0	0.24	0.74	0.52	0.21	0.5
C1=N/C2=N/c3ccc(OCCN4CCCC4)c(c3)COC/C=C/COCc3cccc(c3)C(=C1)N2 [Pacritinib (SB1518)]	2.82	2.89	2.75	-0.21	4.13	2.75	4.09	2.71	0.34	8.62
CN1CCC(Nc2nc(Nc3ccc(Oc4ccccc4)cc3)c3c(=O)[nH]cc(Br)c3n2)CC1	1.56	2.82	0.27	0.59	2.99	2.71	0.76	2.51	0.72	4.93
Cc1c(CN2CCN(C(=O)[C@H](C)O)CC2)sc2c(N3CCOCC3)nc(-c3cnc(N)nc3)nc12 [Apitolisib (GDC-0980, RG7422)]	0.32	0.18	0.13	0.56	0.1	0.49	0.16	0.64	0.53	0.42
CC1(C)OC(=O)C=C[C@]2(C)[C@H]3CC[C@@]4(C)[C@H](c5ccoc5)OC(=O)[C@H]5O[C@]54[C@]3(C)C(=O)C[C@@H]12 [Obacunone]	0.06	0.16	0.26	0.37	0.35	0.13	-0.45	0.82	-0.06	3
O=C1CCc2c(Oc3ccc4c(c3)[C@@H]3[C@H](O4)[C@H]3c3nc4cc(C(F)(F)F)ccc4[nH]3)ccnc2N1 [Lifirafenib (BGB-283)]	1.01	3.41	2.3	1.54	5.38	1.8	0.61	1.85	0.55	2.71
CN(C)Cc1cccc(N/C(=C2\C(=O)Nc3cc(C(N)=O)ccc32)c2ccccc2)c1	-0.11	0.69	1.98	-0.09	0.65	0.45	0.07	0.48	0.08	0.86
CNCc1ccc(-c2cc(-c3nc(-c4ccc(S(=O)(=O)C(C)C)cc4)cnc3N)on2)cc1	1.4	1.1	3	0.25	4.67	1.88	1.85	0.69	0.46	1.41
COc1ncc(-c2cc(-c3ncc(CN4C[C@@H](C)O[C@@H](C)C4)o3)c3cn[nH]c3c2)cc1NS(C)(=O)=O	0.55	3.05	-0.41	-0.09	-0.11	0.43	0.15	0.01	0.34	-0.19
CCOc1cc(N2CCC(O)CC2)ccc1Nc1ncc2c(n1)N(C)c1ccccc1C(=O)N2C	0.48	0.5	0.7	-0.03	0.03	0.41	-0.54	0.04	0.06	-0.47
CC(C)CC(=O)Nc1n[nH]c2c1CN(C(=O)C1CCN(C)CC1)C2(C)C	0.12	1.36	0.4	0.44	6.4	1.05	-0.1	0.75	0.45	0.59
CC(C)(C)NS(=O)(=O)c1cncc(-c2cc(F)c3nc(N)nn3c2)c1	0.2	0.93	0.04	0.1	0.32	0.56	0.65	0.32	0.36	0.57
CCc1cnn2c(NCc3ccc[n+]([O-])c3)cc(N3CCCC[C@H]3CCO)nc12	0.61	2.64	0.06	0.02	3.51	0.49	-0.18	0.7	0.2	0.32
CCNc1nc(Nc2cc(F)c(C(=O)N3CCOCC3)cc2OC)ncc1C(F)(F)F	0.11	0.63	0.25	0.11	1.18	0.79	0.15	0.72	0.2	-0.2
COc1nccc(-c2c(-c3ccc(F)cc3)ncn2C2CCC(O)CC2)n1 (stereo not given)	-0.16	1.24	-0.06	0.22	-0.06	0.69	-0.45	0.16	0.24	0.27
O=C1NC(=O)/C(=C/c2cccc(C(F)(F)F)c2)S1	-0.06	0.14	0.2	0.24	0.12	0.28	-0.09	0.08	0.11	0.12
CC(C)(CO)n1cc(C(=O)c2cncc(NC(=O)Cc3ccc(Cl)cn3)c2)c2cnc(N)nc21	0.23	0.58	0.35	0.55	0.5	0.13	0.32	0.37	-0.05	2.82
CO[C@H]1C[C@@H]2CC[C@@H](C)[C@@](O)(O2)C(=O)C(=O)N2CCCC[C@H]2C(=O)O[C@H]([C@H](C)C[C@@H]2CC[C@@H](OC(=O)C(C)(CO)CO)[C@H](OC)C2)CC(=O)[C@H](C)/C=C(\C)[C@@H](O)[C@@H](OC)C(=O)[C@H](C)C[C@H](C)/C=C/C=C/C=C/1C	1	0.76	0.53	0.18	0	0.4	0.18	0.44	0.1	0.73
